Data as given in PubChem BioAssay (EPA / NIEHS).
Records with an inconclusive call do not appear. The source made the active and inactive calls. How the source made its calls: active means hit-call score of the fitted dose curve at least 0.9, where 1 is the maximum; inconclusive means response in the unintended direction; inactive means score below 0.9.

test: Tanguay_ZF_120hpf_SOMI_legacy: (Legacy) Oregon State University Tanguay Lab 120 Hour Post-fertilization zebrafish Assay for Somite Malformation (AID 2283647)
Procedure: Tanguay_ZF_120hpf_legacy is a whole embryo, multiplexed endpoint assay using zebrafish larvae exposed for 120 hours post fertilization on a 96-well plate.Tanguay_ZF_120hpf_SOMI_legacy is one of one assay component(s) measured or calculated from the Tanguay_ZF_120hpf_legacy assay. It is designed to make measurements of zebrafish development as detected with brightfield microscopy of developing zebrafish embryos.Data from the assay component Tanguay_ZF_120hpf_SOMI_legacy was analyzed into 1 assay endpoints. This assay endpoint, Tanguay_ZF_120hpf_SOMI_legacy, was analyzed in the positive analysis fitting direction relative to DMSO as the negative control and baseline of activity. Using a type of morphology reporter, gain-of-signal activity can be used to understand changes in developmentals as they relate to the whole embryo. To generalize the intended target to other relatable targets, this assay endpoint is annotated to the zebrafish development intended target family, where the subfamily is somitogenesis.
Zebrafish husbandry: Tropical 5D wild-type adult zebrafish were housed in at an approximate density of 1000 per 100 gallon tank at the Sinnhuber Aquatic Research Laboratory, Oregon State University, Corvallis, OR. Each tank was kept at standard laboratory conditions of 28C on a 14-h light/10-h dark photoperiod in fish water consisting of reverse osmosis water supplemented with a commercially available salt (Instant Ocean). Spawning funnels were placed into the tanks the night prior, and embryos were collected and staged. To increase bioavailability, the chorion was enzymatically removed using pronase (63.6mg/ml, >/= 3.5U/mg, Sigma-Aldrich: P5147) at 4 hours post fertilization (hpf) using a custom automated dechorionator.Chemical exposures: Six hpf dechorionated embryos were placed 1 embryo per well in a 96-well plate prefilled with 90 ul of EM using automated embryo placement systems (AEPS). Ten microliters of each row of dilution plate 2 was added to 2 exposure plates. The final DMSO concentration used was 0.64% (vol/vol). Thirty-two embryos were also exposed to 5uM trimethyltin chloride (positive control). Plates were sealed to prevent evaporation and foil covered to reduce light exposure and kept in a 28C incubator. Embryos were statically exposed until 120 hpf. At 24 hpf, embryos were assessed for photomotor response using a custom photomotor response analysis tool (PRAT) and for developmental toxicity endpoints (MO24: mortality at 24 hpf, DP: developmental progression, SM: spontaneous movement, and NC: notochord distortion). At 120 hpf, locomotor activity was measured using Viewpoint Zebralab and assessed for 18 endpoints. Zebrafish acquisition and analysis program (ZAAP), a custom program designed to inventory, acquire, and manage zebrafish data, was used to collect developmental endpoints as either present or absent (i.e., binary responses were recorded). If mortality occurred for an embryo (at either 24 or 120 hpf), the non-mortality endpoints were not measured.

SMILES	outcome
O=[N+]([O-])C(CO)(CO)CO	inactive
Cc1ccc(N(C)C)cc1	inactive
Cc1ccc(C)c(C)c1	inactive
CN1CCCC1=O	inactive
CC(C)(C)c1cc(O)c(C(C)(C)C)cc1O	inactive
CCCCN(CCCC)CCCC	inactive
OC[C@@H](O)[C@@H](O)[C@H](O)[C@H](O)CO	inactive
COCCOCCOC	inactive
CCCc1cc(=O)[nH]c(=S)[nH]1	inactive
Cc1ccccc1Cl	inactive
C1CCC(SSC2CCCCC2)CC1	inactive
CCCCCCCC=O	inactive
NS(=O)(=O)c1cc2c(cc1Cl)NCNS2(=O)=O	inactive
COc1cc(S(=O)(=O)O)c(C)cc1N=Nc1c(O)ccc2cc(S(=O)(=O)O)ccc12	inactive
Nc1nc(N)c2nc(CNc3ccc(C(=O)N[C@@H](CCC(=O)O)C(=O)O)cc3)cnc2n1	inactive
Nc1ccc2c(c1)C(=O)c1ccccc1C2=O	inactive
Nc1ccc(S(=O)(=O)c2ccc(N)cc2)cc1	inactive
Clc1cc(Cl)c(Cl)cc1Cl	inactive
CCNc1cccc(C)c1	inactive
CC(C)c1ccc(C(=O)N=C(N)N)cc1S(C)(=O)=O	inactive

SMILES	outcome
CC(=O)OCCOCCOCCOC(C)=O	inactive
CCCCCCCCCCCC(=O)OC	inactive
C=CCOC(=O)c1ccccc1C(=O)OCC=C	inactive
Cc1oc(-c2ccccc2)nc1CCOc1cccc2c1ccn2CCC(=O)O	inactive
FC(F)(F)C(F)(F)C(F)(F)C(F)(F)C(F)(F)C(F)(F)CCI	inactive
CCCCc1ccc2c(n1)[C@@H](c1ccc(OC)cc1C[C@H](C)C(=O)O)[C@H](C(=O)O)[C@H]2c1ccc2c(c1)OCO2	inactive
Cc1nc(-c2ccc3c(c2)CCN(CCC2CCC(NC(=O)/C=C/c4ccc(F)cc4)CC2)CC3)no1 (stereo not given)	inactive
CCCCCCC(=O)OCC	inactive
CC(=O)OC/C=C(\C)CCC=C(C)C	inactive
CCCCCCCCCCCCCCCC	inactive
CC1=C(/C=C/C(C)=C/C=C/C(C)=C/CO)C(C)(C)CCC1	inactive
COc1ccc2c(c1)c(CC(=O)O)c(C)n2C(=O)c1ccc(Cl)cc1	inactive
CCCCCCCCCCCCCO	inactive
COc1ccc(S(=O)(=O)N2C(=O)[C@@](c3ccccc3OC)(N3C[C@H](O)C[C@H]3C(=O)N(C)C)c3cc(Cl)ccc32)c(OC)c1	inactive
Cc1ccc2ncccc2c1	inactive
O=C(N[C@@H](Cc1ccccc1)[C@@H](O)C(=O)N1C[C@@H](O)[C@@H](O)C1)c1cc2cc(Cl)ccc2[nH]1	inactive
Cc1ccc(C)c(O)c1C	inactive
CCOC(=O)CCC(=O)OCC	inactive
Cc1cccc([N+](=O)[O-])c1C	inactive
Cc1cc(=O)[nH]c(=S)[nH]1	inactive
